What all share (parameters): species or system human, MV4-11 + K-562 + COLO205 + SK-N-BE2 + OVCAR-8
Assay [1] deals with CAMKK2. Particulars: read-out: apparent Kd, compound concentrations: 100 nM and 1000 nM (sheet 'Samples'), n = 1.
Assay [2] has as its system JAK1. The following applies: read-out: apparent Kd, n = 1.
Assay [3] concerns LATS1. The following applies: read-out: apparent Kd, compound concentrations: 100 nM and 1000 nM (sheet 'Samples'), n = 1.
For assay [4], the system named is MARK2. The following applies: read-out: apparent Kd, compound concentrations: 100 nM and 1000 nM (sheet 'Samples'), n = 1.
In assay [5] the test system is MARK3. Particulars: read-out: apparent Kd, compound concentrations: 100 nM and 1000 nM (sheet 'Samples'), n = 1.
In assay [6] the test system is PKN1. Particulars: read-out: apparent Kd, n = 1.
Assay [7] relates to PRKACB. The following applies: read-out: apparent Kd, n = 1.
For assay [8], the system named is RPS6KA3. Particulars: read-out: apparent Kd, compound concentrations: 100 nM and 1000 nM (sheet 'Samples'), n = 1.
Assay [9] has as its system TBK1. The following applies: read-out: apparent Kd, compound concentrations: 100 nM and 1000 nM (sheet 'Samples'), n = 1.
Assay [10] concerns MTHFD1. The following applies: read-out: apparent Kd, n = 1.
Assay [11] concerns DYNC1LI1. The following applies: read-out: apparent Kd, compound concentrations: 100 nM and 1000 nM (sheet 'Samples'), n = 1.
Assay [12] relates to AGK. The following applies: read-out: apparent Kd, n = 1.
Assay [13] has as its system MAPK7. The following applies: read-out: apparent Kd, compound concentrations: 100 nM and 1000 nM (sheet 'Samples'), n = 1.
Assay [14] relates to NEK3. The following applies: read-out: apparent Kd, compound concentrations: 100 nM and 1000 nM (sheet 'Samples'), n = 1.
Assay [15] relates to PKN2. The following applies: read-out: apparent Kd, n = 1.
Assay [16] concerns WEE1. Particulars: read-out: apparent Kd, n = 1.
Assay [17] concerns PRKDC. Particulars: read-out: apparent Kd; compound concentrations:100 nM and 1000 nM (sheet 'Samples'); n = 1.
Assay [18] relates to T1, T10.
T1 construct: gene NAT10
Particulars: read-out: apparent Kd; compound concentrations:100 nM and 1000 nM (sheet 'Samples'); n = 1.

In assay [19] the test system is MAP3K6. The following applies: read-out: apparent Kd, compound concentrations: 100 nM and 1000 nM (sheet 'Samples'), n = 1.
Assay [20] has as its system ARAF. Particulars: read-out: apparent Kd, compound concentrations: 100 nM and 1000 nM (sheet 'Samples'), n = 1.
Setting [21] is: compound concentrations:100 nM and 1000 nM (sheet 'Samples').

Results on 19 molecules are retold here after PMC11062922 (Nature Chemical Biology, 2023).

Like-named read-outs stand apart in the source and are kept apart here.

As for `O=C1N=C(NCc2cccs2)SC1Cc1ccc2ncccc2c1` (stereo not shown) [RO4629078-000], the potency estimated from few doses in [1] (CATDS: 1.0556199661625101E-2) was 0.586 µM; in assay [2] (compound concentrations: 100 nM and 1000 nM (sheet 'Samples'), CATDS: 8.4918440228529003E-3) it was 1.06 µM; in assay [3] (CATDS: 8.7867541844469099E-3) it was 0.953 µM; in assay [4] (CATDS: 7.7790140637755802E-3) it was 1.43 µM; in assay [5] (CATDS: 8.2190831573709308E-3), 1.18 µM; in [6] (compound concentrations: 100 nM and 1000 nM (sheet 'Samples'), CATDS: 8.6120949637054304E-3), 1.01 µM. In addition, the potency estimated from few doses in [7] (compound concentrations: 100 nM and 1000 nM (sheet 'Samples'), CATDS: 8.4250069561530305E-3) was 1.08 µM; in [8] (CATDS: 8.4062550540876194E-3) it was 1.09 µM; in assay [9] (CATDS: 7.6855251717376097E-3) it was 1.49 µM.
On to `O=C1N=C(NCCc2ccccn2)S/C1=C\c1ccc2ncccc2c1` [RO4508346-000], for which, in [10] (compound concentrations: 100 nM and 1000 nM (sheet 'Samples'), CATDS: 6.5916651027534801E-2), the potency estimated from few doses is 1.98 µM.
`COc1cc(Nc2nccc(N3CCC(NC(=O)C4COc5ccccc5O4)C3)n2)cc(OC)c1OC` (stereo not shown) [GSK1379761A]: the potency estimated from few doses in assay [11] (CATDS: 0.20239822738500499) is 2.02 µM.
Take `Cl.Cl.Cl.c1ccc(Oc2ccc(Nc3ccnc4cc(-c5ccc(CN6CCNCC6)o5)ccc34)cc2)nc1.c1ccc(Oc2ccc(Nc3ccnc4cc(-c5ccc(CN6CCNCC6)o5)ccc34)cc2)nc1` [GW567142A]: the potency estimated from few doses was 1.23 µM in assay [12] (compound concentrations: 100 nM and 1000 nM (sheet 'Samples'), CATDS: 1.95822774177494E-2); 2.37 µM in assay [13] (CATDS: 1.6423654132294602E-2); 1.91 µM in assay [14] (CATDS: 1.7301178546407801E-2); 2.35 µM in [15] (compound concentrations: 100 nM and 1000 nM (sheet 'Samples'), CATDS: 1.6443566928173701E-2).
In the case of `CCN(CC)CCOc1ccc(Nc2ncc3cc(-c4c(Cl)cccc4Cl)c(=O)n(C)c3n2)cc1` [SB-601273], the potency estimated from few doses in assay [16] (setting [21]) was 0.171 µM.
Consider `Cc1cccc(-c2cc(-c3c[nH]nc3-c3ccccn3)ccn2)c1` [GW679395X], for which the potency estimated from few doses in assay [17] is 1.13 µM; in assay [18], 1.94 µM.
Consider `COc1cccc(-n2ncc3c(N/N=C/c4ccc(C(=O)NCCN(C)C)cc4)ncnc32)c1.Cl` [GW784307A], for which the potency estimated from few doses in assay [1] (CATDS: 2.5303732707076199E-2) was 2.12 µM.
Consider `CN1C(=O)c2ccccc2N(C)c2nc(Nc3cnn(C4CCNCC4)c3)ncc21` [XMD-17-51], for which the figures for the potency estimated from few doses in [13] (CATDS: 3.6148838376291702E-2), in assay [4] (CATDS: 1.3481113896194E-2) and in [5] (CATDS: 1.4488422936038499E-2) were 0.101 µM, 2.05 µM and 1.43 µM, respectively.
For `CNC1=NC(=O)/C(=C/c2ccc3ncccc3c2)S1` [RO4595949-000], the potency estimated from few doses in assay [19] (CATDS: 5.3158736559022798E-2) is 1.51 µM.
Consider `CC(=O)N1CCN(c2ccc(Nc3nccc(-c4sc(C(C)C)nc4-c4cccc(NS(=O)(=O)c5ccccc5)c4)n3)cn2)CC1` [GSK1645872A], for which the potency estimated from few doses in assay [20] (CATDS: 2.3399978491415799E-2) was 1.56 µM.
As to `CC(C)c1nc(-c2cccc(NS(=O)(=O)c3c(F)cccc3F)c2F)c(-c2ccnc(Nc3ccc(N4CCOCC4)nc3)n2)s1` [GSK2008607A], the potency estimated from few doses in assay [20] (CATDS: 1.81049419419274E-2) was 2.03 µM.
As to `O=S(=O)(CCOCc1ccc(-c2ccc3ncnc(Nc4ccc(OCc5cccc(F)c5)c(Cl)c4)c3c2)o1)c1ccccc1` [GW615311X], the potency estimated from few doses was 1.31 µM in assay [19] (CATDS: 2.8394321566467099E-2) and 2.46 µM in [14] (CATDS: 2.1900299581920201E-2).
Consider `Nc1nc(N)c2nc(-c3ccccc3)[nH]c2n1` [SKF-12778], for which the potency estimated from few doses in assay [2] (setting [21]) was 0.953 µM; in assay [7] (setting [21]), 1.79 µM; in assay [17], 0.716 µM; in [18] it was 1.13 µM.
For `Fc1ccc(-c2c(-c3ccncc3)[nH]c3nccnc23)cc1` [RO1155697-000], the potency estimated from few doses in [12] (setting [21]) is 1.64 µM.
With `CNC(=O)c1ccccc1Nc1nc(Nc2cccc(CS(C)(=O)=O)c2)ncc1C.O=CO` [GSK1520489A], the potency estimated from few doses in assay [3] (CATDS: 9.9587793654228995E-3) was 1.34 µM; in assay [8] (CATDS: 1.12432401151655E-2), 0.768 µM; in [9] (CATDS: 1.25946113140399E-2), 0.504 µM; in [16] (compound concentrations: 100 nM and 1000 nM (sheet 'Samples'), CATDS: 2.0722471674581099E-2) it was 0.127 µM.
On to `Nc1c(C(=O)c2ccccc2)cnn1-c1ccc(F)cc1` [RO1151246-000], for which the potency estimated from few doses in [15] (setting [21]) was 1.91 µM.
With `Fc1cccc(COc2ccc(Nc3ncncc3C#Cc3ccccc3)cc2Cl)c1` [GW651576X], the potency estimated from few doses in [11] (CATDS: 4.5527640720115801E-2) is 2.22 µM.
Take `COc1cc(F)c(F)c(F)c1C(=O)c1cnc(NC2CCN(S(C)(=O)=O)CC2)nc1N` [RO4600703-000]: the potency estimated from few doses in assay [10] (setting [21]) was 1.3 µM.
Regarding `COc1ccc(C2=NC(c3ccc(Cl)cc3F)C(C(=O)Nc3ccc4[nH]ncc4c3)=C(C)N2)cn1.O=C(O)C(F)(F)F` (stereo not shown) [GSK534913A], the potency estimated from few doses in assay [6] (setting [21]) was 2.05 µM.
